Measurements: PubChem BioAssay AID1345085 (National Center for Advancing Translational Sciences (NCATS), 2018)
Records with an inconclusive call do not appear. Entries that show only a call come without a potency. Activity calls are given as the source filed them. The call rests on the fitted dose curve; in most records, active means well fitted cell-killing curve with a large enough effect; inconclusive means small, poorly fitted or top-dose-only effect, or effect the other way; inactive means no such curve, though single readings can be large or run the other way.

test system: SW626; assay: Confirmatory qHTS for gynecologic anti-cancer compounds from libraries of approved drugs and bioactive compounds; details: gynecologic cancer cell panel viability, ATPlite luminescence, 48 h; series mostly up to 57.6 µM; further: nearly all actives have a fitted effect of over 55% in size
Summary of the method: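 1,000 cells/well; 16 h pre-incubation 37 C, 5% CO2; pin-transferred cpd in DMSO, 11 conc (1:3), 57.5 uM–0.977 nM; 48 h; ATPlite, 15 min RT; luminescence → IC50.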
Potency means the concentration at half of the fitted maximal effect.

SMILES | Potency
C=C(C)[C@H]1Cc2c(ccc3c2O[C@@H]2COc4cc(OC)c(OC)cc4[C@@H]2C3=O)O1 | inactive
C[C@]12CC[C@H]3[C@@H](CCC4=CC(=O)CC[C@@H]43)[C@@H]1CC[C@@H]2OC(=O)CCc1ccccc1 | inactive
CCN1CCN(C(=O)Cc2ccc(Nc3ncc(F)c(Nc4ccc(C(=O)Nc5ccccc5Cl)cc4)n3)cc2)CC1 | inactive
CCNC(=O)C[C@@H]1N=C(c2ccc(Cl)cc2)c2cc(OC)ccc2-n2c(C)nnc21 | inactive
CCOc1ccccc1-n1c(C(C)N2CCN(C(=O)COc3ccc(Cl)cc3)CC2)nc2ccccc2c1=O (configuration not stated) | 4850 nM (active)
C[C@H]1CCC/C=C/C2C[C@H](O)C[C@H]2[C@H](O)/C=C/C(=O)O1 (some centres not stated) | 172 nM (active)
O=C(O)Cc1ccccc1 | inactive
